According to the supplement of paper PMC11732987, “Enantioselective OTUD7B fragment discovery through chemoproteomics screening and high-throughput optimisation” (Communications Chemistry, 2025):

Assays:
Assay in all cases: log2 ratio of Biotin-Ahx-Ub-VS probe labelling (fragment/DMSO); higher = less target engagement (more negative = stronger competition), active = hit call of the paper (q ≤ 0.05, log2 ratio ≤ -1)
Settings in all cases: compound concentration: 200 uM; treatment time: 3 h
USP19 = target: T1, USP19 (UniProt O94966)
T1 sequence (whole entry): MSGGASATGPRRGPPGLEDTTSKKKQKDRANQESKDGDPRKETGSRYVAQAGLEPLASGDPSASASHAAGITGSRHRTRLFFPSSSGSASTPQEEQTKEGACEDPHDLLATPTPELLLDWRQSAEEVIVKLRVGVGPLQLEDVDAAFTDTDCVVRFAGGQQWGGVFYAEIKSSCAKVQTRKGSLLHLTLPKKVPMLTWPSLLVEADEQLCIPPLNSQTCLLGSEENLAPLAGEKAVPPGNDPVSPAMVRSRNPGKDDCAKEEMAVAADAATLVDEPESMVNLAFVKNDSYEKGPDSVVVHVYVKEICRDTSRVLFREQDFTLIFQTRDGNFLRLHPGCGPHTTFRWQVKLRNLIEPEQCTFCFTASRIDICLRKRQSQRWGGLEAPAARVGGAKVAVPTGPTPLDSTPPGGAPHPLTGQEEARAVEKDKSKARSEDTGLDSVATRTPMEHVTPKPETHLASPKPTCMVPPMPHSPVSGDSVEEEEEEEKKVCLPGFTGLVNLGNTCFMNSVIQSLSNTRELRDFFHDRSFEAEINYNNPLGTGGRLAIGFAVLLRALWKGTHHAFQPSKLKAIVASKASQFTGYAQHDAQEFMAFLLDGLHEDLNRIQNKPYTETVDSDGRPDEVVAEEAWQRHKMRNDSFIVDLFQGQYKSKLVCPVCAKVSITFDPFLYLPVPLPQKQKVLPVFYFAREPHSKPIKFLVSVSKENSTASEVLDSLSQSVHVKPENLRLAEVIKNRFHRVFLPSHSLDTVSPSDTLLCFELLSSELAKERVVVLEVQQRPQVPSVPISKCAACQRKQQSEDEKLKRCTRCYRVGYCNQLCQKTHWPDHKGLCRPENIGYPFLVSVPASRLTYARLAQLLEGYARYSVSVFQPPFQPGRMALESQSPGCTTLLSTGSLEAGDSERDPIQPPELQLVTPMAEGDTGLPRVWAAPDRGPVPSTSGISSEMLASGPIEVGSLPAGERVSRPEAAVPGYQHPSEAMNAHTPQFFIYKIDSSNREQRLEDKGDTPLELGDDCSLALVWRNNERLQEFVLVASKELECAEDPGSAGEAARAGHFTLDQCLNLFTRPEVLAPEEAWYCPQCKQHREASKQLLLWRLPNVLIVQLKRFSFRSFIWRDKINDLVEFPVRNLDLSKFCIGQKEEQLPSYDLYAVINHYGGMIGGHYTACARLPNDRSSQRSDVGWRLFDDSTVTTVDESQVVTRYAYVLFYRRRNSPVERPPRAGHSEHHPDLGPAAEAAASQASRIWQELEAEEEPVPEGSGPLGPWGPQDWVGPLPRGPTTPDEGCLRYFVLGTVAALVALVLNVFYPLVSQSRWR
Summary of the method: (§1)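 Labelled DUBs from HEK293T lysate were NeutrAvidin-enriched, digested with LysC and trypsin, and run by diaPASEF LC-MS/MS. Before that, each 495 µg sample in Tris/CHAPS/IGEPAL buffer with protease inhibitors was treated in triplicate with fragment at 200 µM or vehicle for 3 h, then with Biotin-Ahx-Ub-VS at 0.5 µM final for 1 h. Values are average log2 ratios of fragment over vehicle by unpaired t-test, based on global-median-normalised Spectronaut label-free quantities from proteins with ≥2 unique peptides.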

USP22 = target: T2, USP22 (UniProt Q9UPT9)
T2 sequence (whole entry): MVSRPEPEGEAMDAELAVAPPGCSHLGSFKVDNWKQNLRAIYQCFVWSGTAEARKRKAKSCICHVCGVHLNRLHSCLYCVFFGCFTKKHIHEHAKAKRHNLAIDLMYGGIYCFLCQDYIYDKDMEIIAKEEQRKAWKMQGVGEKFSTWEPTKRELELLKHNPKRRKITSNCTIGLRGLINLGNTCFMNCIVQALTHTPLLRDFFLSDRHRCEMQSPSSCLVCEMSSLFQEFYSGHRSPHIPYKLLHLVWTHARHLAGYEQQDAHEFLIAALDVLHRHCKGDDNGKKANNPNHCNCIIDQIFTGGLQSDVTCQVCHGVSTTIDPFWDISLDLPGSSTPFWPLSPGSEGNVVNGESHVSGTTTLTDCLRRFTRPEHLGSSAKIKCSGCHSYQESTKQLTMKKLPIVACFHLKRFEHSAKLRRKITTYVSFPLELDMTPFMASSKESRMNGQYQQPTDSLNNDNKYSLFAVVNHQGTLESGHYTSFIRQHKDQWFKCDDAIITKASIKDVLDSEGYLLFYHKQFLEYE
Summary of the method: as §1

USP24 = USP24 (UniProt Q9UPU5)
USP24, sequence (Q9UPU5 whole entry): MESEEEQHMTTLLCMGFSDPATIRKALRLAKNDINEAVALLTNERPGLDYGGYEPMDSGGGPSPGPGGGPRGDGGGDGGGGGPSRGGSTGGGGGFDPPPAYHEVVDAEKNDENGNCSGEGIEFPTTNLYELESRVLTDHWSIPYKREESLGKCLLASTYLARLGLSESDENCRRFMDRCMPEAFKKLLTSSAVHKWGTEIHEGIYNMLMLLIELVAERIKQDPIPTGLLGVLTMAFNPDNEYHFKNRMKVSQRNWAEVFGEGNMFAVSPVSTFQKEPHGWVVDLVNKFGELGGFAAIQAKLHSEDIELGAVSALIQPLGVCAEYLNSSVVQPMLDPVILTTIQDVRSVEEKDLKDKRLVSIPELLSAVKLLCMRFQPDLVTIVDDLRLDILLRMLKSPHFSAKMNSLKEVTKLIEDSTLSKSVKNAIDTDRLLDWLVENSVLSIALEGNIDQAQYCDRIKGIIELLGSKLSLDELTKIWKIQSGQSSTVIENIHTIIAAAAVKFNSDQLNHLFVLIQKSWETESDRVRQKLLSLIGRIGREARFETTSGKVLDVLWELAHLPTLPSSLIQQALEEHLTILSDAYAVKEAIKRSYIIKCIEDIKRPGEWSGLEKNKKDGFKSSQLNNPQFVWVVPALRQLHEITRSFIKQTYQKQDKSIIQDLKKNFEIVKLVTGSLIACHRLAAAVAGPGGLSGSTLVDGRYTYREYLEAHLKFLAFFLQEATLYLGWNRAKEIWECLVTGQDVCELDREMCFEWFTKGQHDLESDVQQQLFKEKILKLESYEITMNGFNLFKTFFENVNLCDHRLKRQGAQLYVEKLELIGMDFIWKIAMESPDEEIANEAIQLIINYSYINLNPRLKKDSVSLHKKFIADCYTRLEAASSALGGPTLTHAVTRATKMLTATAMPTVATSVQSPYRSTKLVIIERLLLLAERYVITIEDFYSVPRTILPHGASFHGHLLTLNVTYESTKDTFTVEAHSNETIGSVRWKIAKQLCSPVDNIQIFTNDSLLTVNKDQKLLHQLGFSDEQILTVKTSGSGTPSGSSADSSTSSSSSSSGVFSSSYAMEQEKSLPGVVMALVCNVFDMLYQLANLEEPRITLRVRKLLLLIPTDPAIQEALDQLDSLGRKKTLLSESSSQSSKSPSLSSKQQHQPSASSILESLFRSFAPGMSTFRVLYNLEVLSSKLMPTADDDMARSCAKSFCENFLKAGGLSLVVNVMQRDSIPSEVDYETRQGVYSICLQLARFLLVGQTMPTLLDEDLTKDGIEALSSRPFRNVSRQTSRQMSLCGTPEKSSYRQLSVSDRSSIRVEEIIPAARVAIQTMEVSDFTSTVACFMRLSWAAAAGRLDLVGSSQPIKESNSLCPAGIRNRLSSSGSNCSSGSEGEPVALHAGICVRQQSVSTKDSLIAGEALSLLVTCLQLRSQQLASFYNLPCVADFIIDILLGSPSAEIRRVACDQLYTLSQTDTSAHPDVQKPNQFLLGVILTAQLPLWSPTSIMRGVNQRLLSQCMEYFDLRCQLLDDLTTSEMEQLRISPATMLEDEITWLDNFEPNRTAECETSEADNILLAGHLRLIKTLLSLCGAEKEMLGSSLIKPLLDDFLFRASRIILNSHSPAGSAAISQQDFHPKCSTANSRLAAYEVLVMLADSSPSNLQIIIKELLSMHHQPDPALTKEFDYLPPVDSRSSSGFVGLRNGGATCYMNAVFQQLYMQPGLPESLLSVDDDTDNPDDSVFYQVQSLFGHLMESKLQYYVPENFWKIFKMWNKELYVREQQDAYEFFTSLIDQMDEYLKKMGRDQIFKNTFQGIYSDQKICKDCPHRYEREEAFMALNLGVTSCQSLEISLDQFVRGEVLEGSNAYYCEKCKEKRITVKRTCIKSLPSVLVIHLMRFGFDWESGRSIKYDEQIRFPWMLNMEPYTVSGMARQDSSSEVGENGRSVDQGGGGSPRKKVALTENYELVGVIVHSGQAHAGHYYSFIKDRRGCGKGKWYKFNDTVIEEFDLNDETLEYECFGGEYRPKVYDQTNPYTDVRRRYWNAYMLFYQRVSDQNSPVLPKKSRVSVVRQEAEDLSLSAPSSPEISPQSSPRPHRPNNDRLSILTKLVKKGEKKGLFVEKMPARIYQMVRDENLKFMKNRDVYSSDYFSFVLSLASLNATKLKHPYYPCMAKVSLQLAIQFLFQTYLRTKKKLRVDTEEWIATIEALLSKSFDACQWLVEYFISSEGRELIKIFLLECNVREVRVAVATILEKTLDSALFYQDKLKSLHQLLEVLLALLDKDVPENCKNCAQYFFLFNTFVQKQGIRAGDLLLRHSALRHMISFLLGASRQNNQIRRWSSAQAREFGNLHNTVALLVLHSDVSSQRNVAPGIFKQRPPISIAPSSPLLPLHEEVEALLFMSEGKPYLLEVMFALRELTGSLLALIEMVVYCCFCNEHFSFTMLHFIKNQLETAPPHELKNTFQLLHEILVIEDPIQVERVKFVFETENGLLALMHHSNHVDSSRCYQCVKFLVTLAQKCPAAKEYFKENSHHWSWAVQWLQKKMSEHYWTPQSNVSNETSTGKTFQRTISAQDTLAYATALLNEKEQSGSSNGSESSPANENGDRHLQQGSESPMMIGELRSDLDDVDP
Summary of the method: as §1

USP25 = target: T3, USP25 (UniProt Q9UHP3)
T3 sequence (whole entry): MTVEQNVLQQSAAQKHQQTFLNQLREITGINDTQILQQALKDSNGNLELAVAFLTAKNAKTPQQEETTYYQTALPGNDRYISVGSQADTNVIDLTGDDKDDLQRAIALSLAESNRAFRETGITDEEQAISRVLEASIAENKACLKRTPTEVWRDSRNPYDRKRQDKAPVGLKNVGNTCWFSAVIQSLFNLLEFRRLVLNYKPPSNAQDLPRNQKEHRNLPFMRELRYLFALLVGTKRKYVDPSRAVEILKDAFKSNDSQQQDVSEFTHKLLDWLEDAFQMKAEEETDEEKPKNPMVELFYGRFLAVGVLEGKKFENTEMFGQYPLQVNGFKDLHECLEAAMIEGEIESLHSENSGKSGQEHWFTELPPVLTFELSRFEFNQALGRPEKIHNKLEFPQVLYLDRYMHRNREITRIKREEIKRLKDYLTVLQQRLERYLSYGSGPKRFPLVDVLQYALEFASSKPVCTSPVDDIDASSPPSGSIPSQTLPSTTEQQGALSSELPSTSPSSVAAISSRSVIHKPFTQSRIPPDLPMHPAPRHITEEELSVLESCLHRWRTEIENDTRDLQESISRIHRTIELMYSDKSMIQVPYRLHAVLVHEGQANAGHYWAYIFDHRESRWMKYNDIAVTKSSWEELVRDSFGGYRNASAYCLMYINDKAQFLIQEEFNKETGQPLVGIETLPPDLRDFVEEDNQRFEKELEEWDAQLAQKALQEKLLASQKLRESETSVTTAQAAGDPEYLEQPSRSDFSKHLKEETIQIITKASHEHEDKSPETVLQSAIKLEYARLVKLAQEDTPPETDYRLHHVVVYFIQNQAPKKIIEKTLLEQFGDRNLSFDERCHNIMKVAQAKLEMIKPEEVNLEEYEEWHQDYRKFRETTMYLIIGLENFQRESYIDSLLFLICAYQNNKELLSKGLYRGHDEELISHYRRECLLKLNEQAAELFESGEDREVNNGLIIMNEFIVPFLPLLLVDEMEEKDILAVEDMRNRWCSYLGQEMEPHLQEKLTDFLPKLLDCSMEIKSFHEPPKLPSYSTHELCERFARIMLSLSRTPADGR
Summary of the method: as §1

USP28 = target: T4, USP28 (UniProt Q96RU2)
T4 sequence (whole entry): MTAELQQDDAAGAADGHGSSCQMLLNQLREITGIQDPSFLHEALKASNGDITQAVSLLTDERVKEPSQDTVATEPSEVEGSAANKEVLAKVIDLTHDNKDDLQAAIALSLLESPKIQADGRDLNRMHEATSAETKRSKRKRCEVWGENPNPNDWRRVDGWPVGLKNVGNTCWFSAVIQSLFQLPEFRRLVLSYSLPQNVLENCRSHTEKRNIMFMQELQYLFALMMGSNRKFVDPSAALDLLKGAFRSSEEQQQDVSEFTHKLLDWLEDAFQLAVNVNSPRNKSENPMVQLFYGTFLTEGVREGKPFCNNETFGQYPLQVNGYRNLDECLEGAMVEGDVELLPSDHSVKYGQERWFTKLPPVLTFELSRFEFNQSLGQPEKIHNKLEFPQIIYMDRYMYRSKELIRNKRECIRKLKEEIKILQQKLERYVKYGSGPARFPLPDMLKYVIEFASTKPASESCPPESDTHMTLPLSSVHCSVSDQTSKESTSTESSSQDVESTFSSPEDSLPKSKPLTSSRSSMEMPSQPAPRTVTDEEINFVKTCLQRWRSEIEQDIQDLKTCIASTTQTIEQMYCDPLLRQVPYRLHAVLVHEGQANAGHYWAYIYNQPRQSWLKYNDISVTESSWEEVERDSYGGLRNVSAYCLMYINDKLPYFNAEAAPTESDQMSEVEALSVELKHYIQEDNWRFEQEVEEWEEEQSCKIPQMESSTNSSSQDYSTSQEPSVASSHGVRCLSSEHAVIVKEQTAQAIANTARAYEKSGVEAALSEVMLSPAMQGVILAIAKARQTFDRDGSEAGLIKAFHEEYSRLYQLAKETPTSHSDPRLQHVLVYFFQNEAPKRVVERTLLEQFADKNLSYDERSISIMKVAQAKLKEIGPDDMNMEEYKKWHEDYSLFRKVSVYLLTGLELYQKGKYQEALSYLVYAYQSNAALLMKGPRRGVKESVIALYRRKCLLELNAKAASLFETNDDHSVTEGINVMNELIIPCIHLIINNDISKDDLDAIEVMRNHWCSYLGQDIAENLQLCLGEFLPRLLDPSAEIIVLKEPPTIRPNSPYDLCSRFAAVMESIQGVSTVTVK
Summary of the method: as §1

Measured: log2 ratio of Biotin-Ahx-Ub-VS probe labelling

O=C(CCl)Nc1ccc(F)cc1Cl
inactive: USP19 -0.2 | USP22 -0.0369 | USP24 -0.832 | USP25 -0.414 | USP28 -0.873
